Assay results as given in PubChem BioAssay.
Values without a mark were called inactive. The list shows a part of the results. The source made the active and inactive calls. Rule as the data show it, unless noted: active = inhibition above about 22%; inactive = the rest.

Assays:
[1] = target: Oxytocin receptor (Homo sapiens) (UniProt P30559); assay: oxytocin receptor activation, retest of hits – fluorescence, CHO-OTR cells, triplicate, confirmation (AID 434963;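 active = mean activation above about 20% derived from the earlier single-dose screen, limit read from the data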;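 also: peak over minimum fluorescence ratio per well during a 100 second FLIPR read; 0% = DMSO alone and 100% = oxytocin high control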); conditions: Fluo-8 calcium fluorescence, agonist, at 3 µM, active compounds read high
[2] = target: Vasopressin V1a receptor (Homo sapiens) (UniProt P37288); assay: activators of vasopressin V1R in CHO cells – cell-based, triplicate, fluorescence, counter-screen for OXTR agonist project (AID 434991;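 active = mean activation over triplicate exceeds the hit threshold set in the earlier primary screen, cut at about 20% in these data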;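 also: peak over basal fluorescence ratio within a 100 second read; 0% = DMSO alone and 100% = 3 nM vasopressin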); conditions: Fluo-8 calcium fluorescence, at 3 µM, active compounds read high
[3] = target: Glutathione S-transferase omega-1 (Homo sapiens) (UniProt P78417); assay: recombinant GSTO1 blockers, retest – biochemical, fluorescence polarization, triplicate, counter-screen for RBBP9 inhibitor project, confirmation (AID 2176;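 active = inhibition above the primary screen's cutoff, its mean inhibition plus 3 SD, cut at about 35% in these data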;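 also: loss of polarization as inhibitors block binding of rhodamine sulfonate ester activity probe; 0% = GSTO1 with DMSO and 100% = wells lacking GSTO1 enzyme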); conditions: recombinant GSTO1, probe fluorescence polarization; at 5.96 µM; active compounds read high
[4] = target: Nuclear receptor coactivator 3 (Homo sapiens) (UniProt Q9Y6Q9); assay: NCOA3 GAL4-fusion reporter inhibition – cell-based, luminescence, quadruplicate, confirmation (AID 588792;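 active = mean inhibition over 43.08%, the solvent-only control mean plus 3 SD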;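 also: 0% = DMSO treated cells and 100% = gossypol at 36 µM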); conditions: HEK293 GAL4-SRC3 luciferase reporter, at 3.6 µM, active compounds read high
[5] = tested on: transactivating tegument protein VP16 (Human herpesvirus 1), Gal4-VP16 luciferase reporter; assay: repression of VP16-driven luciferase reporter – cell-based, luminescence, high throughput, counter-screen for SRC3 inhibitor project (AID 588794; in the data active = inhibition above about 30%); conditions: mammalian cells, at 3.6 µM, active compounds read high
[6] = target: Photoreceptor-specific nuclear receptor (Homo sapiens) (UniProt Q9Y5X4); assay: corepressor-releasing ligands of human NR2E3 – biochemical, TR-FRET, confirmation (AID 2379; in the data active = activation above about 20%); conditions: cell-free NR2E3 corepressor release, 5 h, at 3.98 µM, active compounds read high
[7] = target: Peroxisome proliferator-activated receptor gamma (Homo sapiens) + Nuclear receptor corepressor 2 (Homo sapiens) (UniProt P37231+Q9Y618); assay: agonists of PPARg-NCOR2 corepressor interaction, counter-screen for NR2E3 agonist project, biochemical, TR-FRET (AID 504787; in the data active = inhibition above about 20%;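 also: 0% = DMSO vehicle and 100% = wells without protein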); conditions: TR-FRET PPARg-NCOR2 coregulator interaction, at 3.98 µM, active compounds read high
[8] = VP16-driven transactivation reporter suppression – cell-based, luminescence, HEK293, counter-screen for COUP-TFII antagonist project (AID 687007; in the data active = inhibition above about 13%); conditions: HEK293 Gal4-VP16 luciferase reporter, at 8.5 µM, active compounds read high
[9] = target: COUP transcription factor 2 (Homo sapiens) (UniProt P24468); assay: retest of COUP-TFII reporter suppressors – cell-based, luciferase reporter, HEK293, triplicate, confirmation (AID 687008;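 active = mean inhibition over three repeats above a set limit taken from the earlier primary screen, cut at about 38% in these data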;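 also: 100% = cells given the luciferase reporter alone without the COUP-TF2 vector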); conditions: HEK293 NGFI-A luciferase reporter, luminescence; at 8.5 µM; active compounds read high
[10] = target: Insulin-degrading enzyme (Homo sapiens) (UniProt P14735); assay: cellular IDE Abeta-cleavage inhibition – fluorescence polarization, HEK cells, FAbetaB substrate, confirmation (AID 435028;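 active = mean inhibition across triplicate wells above the cutoff set by the earlier primary insulin-degrading enzyme screen, cut at about 16% in these data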;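 also: 0% = DMSO wells and 100% = 60 µM reference IDE inhibitor Ii1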); conditions: at 5.59 µM, active compounds read high
[11] = HEK cell viability loss – luminescence, cytotoxicity control for IDE inhibitor project (AID 449730); conditions: HEK293 cytotoxicity, ATP luminescence; at 5.59 µM; active compounds read high;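 also: 0% = vehicle wells and 100% = reference cytotoxic drug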
[12] = target: Nuclear receptor coactivator 1 (Homo sapiens) (UniProt Q15788); assay: NCOA1 GAL4-fusion reporter inhibition – cell-based, luminescence, quadruplicate, confirmation (AID 588820;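 active = mean inhibition above 46.68%, the untreated control wells mean plus 3 SD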;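 also: 0% = DMSO wells and 100% = gossypol 36 µM treated wells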); conditions: HEK293 GAL4-SRC1 luciferase reporter, at 3.6 µM, active compounds read high
[13] = repression of VP16-driven luciferase reporter – cell-based, luminescence, high throughput, counter-screen for SRC1 inhibitor project (AID 588824; in the data active = inhibition above about 25%); conditions: cell-based VP16 transactivation luciferase luminescence; at 3.6 µM; active compounds read high
[14] = target: Photoreceptor-specific nuclear receptor (Homo sapiens) (UniProt Q9Y5X4); assay: retest of NR2E3-NCOR disrupting agonists – cell-based, luminescence, CHO-S two-hybrid, confirmation (AID 624378;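 active = average inhibition above a cutoff equal to the mean inhibition of all tested compounds plus one SD, cut at about 70% in these data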;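 also: 0% = DMSO in NR2E3 cells and 100% = DMSO in cells lacking NR2E3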); conditions: CHO-S mammalian two-hybrid NR2E3-NCOR, luciferase luminescence; at 3.98 µM; active compounds read high
[15] = nonselective effects on VP16 transactivation – cell-based, luminescence, CHO-S, high throughput, counter-screen for NR2E3 agonist project, confirmation (AID 624379;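 active = mean inhibition above a cutoff equal to the average over all tested compounds plus one standard deviation, cut at about 70% in these data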;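 also: 0% = DMSO with VP16-transfected cells and 100% = DMSO with cells lacking VP16; higher means less reporter light so more repression of VP16 activity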); conditions: CHO-S GAL4-VP16 luciferase reporter, at 3.98 µM, active compounds read high
[16] = tested on: transactivating tegument protein VP16 (Human herpesvirus 1); assay: compounds suppressing VP16-driven luciferase signal – cell-based, luminescence, single concentration, counter-screen for SRC2 inhibitor project (AID 652007; in the data active = inhibition above about 36%); conditions: cell-based VP16 transactivation luciferase reporter, at 8.9 µM, active compounds read high
[17] = target: Nuclear receptor coactivator 2 (Homo sapiens) (UniProt Q15596); assay: inhibition of GAL4-SRC2 driven luciferase expression – cell-based, luminescence, HEK293, triplicate, confirmation (AID 652008;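 active = mean inhibition above 46.5%, the solvent-only control mean plus 3 SD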;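 also: 0% = DMSO-treated cells and 100% = Gossypol at 36 µM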); conditions: HEK293 GAL4-SRC2 luciferase reporter, at 8.9 µM, active compounds read high
[18] = target: (Lyso)-N-acylphosphatidylethanolamine lipase (Mus musculus) (UniProt Q8VD66); assay: mouse ABHD4 hydrolase blockers, triplicate – biochemical, fluorescence polarization, confirmation (AID 720658;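 active = mean inhibition across replicates above the hit cutoff set in the primary screen, cut at about 30% in these data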;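 also: 0% = wild-type ABHD4 with DMSO and 100% = catalytically dead S159A mutant with DMSO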); conditions: purified mABHD4, FP-Rh probe fluorescence polarization; at 8.92 µM; active compounds read high
Chain of (Lyso)-N-acylphosphatidylethanolamine lipase (Mus musculus) (Q8VD66 whole entry, looked up): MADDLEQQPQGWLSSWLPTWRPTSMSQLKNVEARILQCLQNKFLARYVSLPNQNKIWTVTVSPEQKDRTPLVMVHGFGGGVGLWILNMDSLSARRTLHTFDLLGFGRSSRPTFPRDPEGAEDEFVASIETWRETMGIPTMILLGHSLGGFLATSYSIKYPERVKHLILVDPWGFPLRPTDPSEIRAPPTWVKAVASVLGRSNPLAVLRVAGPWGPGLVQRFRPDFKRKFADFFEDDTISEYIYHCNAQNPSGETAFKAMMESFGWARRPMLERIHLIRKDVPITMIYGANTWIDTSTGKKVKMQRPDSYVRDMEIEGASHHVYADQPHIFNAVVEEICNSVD

Chain of Oxytocin receptor (Homo sapiens) (P30559 whole entry, looked up): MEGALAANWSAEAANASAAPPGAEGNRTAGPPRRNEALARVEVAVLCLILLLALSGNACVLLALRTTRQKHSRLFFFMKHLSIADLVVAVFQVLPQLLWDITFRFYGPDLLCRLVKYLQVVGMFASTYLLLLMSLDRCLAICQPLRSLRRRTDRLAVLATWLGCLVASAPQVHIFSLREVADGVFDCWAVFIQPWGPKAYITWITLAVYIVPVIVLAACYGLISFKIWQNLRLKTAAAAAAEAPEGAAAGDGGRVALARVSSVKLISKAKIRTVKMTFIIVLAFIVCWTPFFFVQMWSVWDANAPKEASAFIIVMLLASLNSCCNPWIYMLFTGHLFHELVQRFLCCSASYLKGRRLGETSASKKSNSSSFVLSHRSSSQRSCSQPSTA
Chain of Vasopressin V1a receptor (Homo sapiens) (P37288 whole entry, looked up): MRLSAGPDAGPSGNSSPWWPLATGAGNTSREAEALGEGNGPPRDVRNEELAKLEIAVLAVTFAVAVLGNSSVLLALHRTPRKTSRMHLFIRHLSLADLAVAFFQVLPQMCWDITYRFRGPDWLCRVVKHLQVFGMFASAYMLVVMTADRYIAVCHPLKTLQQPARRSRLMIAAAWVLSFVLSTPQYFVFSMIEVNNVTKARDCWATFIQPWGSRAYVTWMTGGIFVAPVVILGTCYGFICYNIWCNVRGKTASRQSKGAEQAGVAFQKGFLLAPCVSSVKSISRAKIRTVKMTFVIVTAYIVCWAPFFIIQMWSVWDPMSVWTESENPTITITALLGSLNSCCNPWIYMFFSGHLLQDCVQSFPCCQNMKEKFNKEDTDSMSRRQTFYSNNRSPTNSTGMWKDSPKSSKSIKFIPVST
Chain of Photoreceptor-specific nuclear receptor (Homo sapiens) (Q9Y5X4 whole entry, looked up): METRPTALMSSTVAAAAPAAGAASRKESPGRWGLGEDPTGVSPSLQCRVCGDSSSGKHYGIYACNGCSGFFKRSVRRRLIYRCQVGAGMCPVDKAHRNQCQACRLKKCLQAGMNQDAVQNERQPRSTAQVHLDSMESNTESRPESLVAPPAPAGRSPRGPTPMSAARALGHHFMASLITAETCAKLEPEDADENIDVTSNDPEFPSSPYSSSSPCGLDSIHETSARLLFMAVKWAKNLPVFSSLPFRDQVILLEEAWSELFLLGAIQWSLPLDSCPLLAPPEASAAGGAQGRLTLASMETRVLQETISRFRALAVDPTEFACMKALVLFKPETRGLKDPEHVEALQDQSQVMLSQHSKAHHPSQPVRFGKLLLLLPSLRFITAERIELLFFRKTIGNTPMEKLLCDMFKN
Chain of Insulin-degrading enzyme (Homo sapiens) (P14735 whole entry, looked up): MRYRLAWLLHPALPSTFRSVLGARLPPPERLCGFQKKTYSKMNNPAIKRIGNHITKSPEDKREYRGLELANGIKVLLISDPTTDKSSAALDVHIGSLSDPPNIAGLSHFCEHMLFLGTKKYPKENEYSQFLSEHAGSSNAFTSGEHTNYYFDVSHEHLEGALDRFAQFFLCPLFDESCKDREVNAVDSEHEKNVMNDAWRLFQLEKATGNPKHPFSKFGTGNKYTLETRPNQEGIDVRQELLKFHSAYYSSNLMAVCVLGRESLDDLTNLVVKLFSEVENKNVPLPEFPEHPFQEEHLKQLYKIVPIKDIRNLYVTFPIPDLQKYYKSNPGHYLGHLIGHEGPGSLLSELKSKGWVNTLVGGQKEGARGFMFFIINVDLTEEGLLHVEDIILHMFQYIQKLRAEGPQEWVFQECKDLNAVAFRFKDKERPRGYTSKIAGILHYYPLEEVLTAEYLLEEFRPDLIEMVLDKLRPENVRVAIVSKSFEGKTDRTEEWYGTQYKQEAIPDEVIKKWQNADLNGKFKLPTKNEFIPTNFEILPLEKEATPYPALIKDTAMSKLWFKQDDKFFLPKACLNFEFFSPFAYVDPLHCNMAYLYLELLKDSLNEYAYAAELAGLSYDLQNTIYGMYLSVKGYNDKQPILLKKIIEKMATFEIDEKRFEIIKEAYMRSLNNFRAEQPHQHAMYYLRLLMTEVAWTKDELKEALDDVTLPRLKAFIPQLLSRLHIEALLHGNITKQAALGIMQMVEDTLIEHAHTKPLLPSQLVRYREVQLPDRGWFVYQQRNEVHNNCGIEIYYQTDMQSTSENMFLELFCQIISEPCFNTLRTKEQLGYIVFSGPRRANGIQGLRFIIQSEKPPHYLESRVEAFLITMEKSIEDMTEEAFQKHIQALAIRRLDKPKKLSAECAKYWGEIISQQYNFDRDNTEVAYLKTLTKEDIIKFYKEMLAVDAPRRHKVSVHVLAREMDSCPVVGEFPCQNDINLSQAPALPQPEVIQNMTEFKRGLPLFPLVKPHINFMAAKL
Chain of Glutathione S-transferase omega-1 (Homo sapiens) (P78417 whole entry, looked up, the tested form may be a part): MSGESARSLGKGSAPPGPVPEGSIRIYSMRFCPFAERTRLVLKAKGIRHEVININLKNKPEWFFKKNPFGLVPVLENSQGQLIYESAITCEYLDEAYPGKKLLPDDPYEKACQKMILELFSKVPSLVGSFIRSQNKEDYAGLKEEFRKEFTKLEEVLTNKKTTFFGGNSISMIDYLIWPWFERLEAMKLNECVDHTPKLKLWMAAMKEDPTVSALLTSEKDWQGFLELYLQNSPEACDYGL
Chain of COUP transcription factor 2 (Homo sapiens) (P24468 whole entry, looked up): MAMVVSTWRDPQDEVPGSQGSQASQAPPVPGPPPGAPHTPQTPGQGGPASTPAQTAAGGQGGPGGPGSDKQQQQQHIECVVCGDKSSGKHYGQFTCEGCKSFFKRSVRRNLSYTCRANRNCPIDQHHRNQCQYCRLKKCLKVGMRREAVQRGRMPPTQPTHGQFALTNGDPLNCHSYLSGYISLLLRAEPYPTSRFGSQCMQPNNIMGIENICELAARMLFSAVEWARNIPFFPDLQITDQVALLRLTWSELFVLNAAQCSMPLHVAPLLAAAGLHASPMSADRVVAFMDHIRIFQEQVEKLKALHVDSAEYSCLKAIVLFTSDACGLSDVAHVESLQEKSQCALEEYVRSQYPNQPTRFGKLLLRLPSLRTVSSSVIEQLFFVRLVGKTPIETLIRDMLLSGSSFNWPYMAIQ
Chain of Nuclear receptor coactivator 3 (Homo sapiens) (Q9Y6Q9 whole entry, looked up, the tested form may be a part): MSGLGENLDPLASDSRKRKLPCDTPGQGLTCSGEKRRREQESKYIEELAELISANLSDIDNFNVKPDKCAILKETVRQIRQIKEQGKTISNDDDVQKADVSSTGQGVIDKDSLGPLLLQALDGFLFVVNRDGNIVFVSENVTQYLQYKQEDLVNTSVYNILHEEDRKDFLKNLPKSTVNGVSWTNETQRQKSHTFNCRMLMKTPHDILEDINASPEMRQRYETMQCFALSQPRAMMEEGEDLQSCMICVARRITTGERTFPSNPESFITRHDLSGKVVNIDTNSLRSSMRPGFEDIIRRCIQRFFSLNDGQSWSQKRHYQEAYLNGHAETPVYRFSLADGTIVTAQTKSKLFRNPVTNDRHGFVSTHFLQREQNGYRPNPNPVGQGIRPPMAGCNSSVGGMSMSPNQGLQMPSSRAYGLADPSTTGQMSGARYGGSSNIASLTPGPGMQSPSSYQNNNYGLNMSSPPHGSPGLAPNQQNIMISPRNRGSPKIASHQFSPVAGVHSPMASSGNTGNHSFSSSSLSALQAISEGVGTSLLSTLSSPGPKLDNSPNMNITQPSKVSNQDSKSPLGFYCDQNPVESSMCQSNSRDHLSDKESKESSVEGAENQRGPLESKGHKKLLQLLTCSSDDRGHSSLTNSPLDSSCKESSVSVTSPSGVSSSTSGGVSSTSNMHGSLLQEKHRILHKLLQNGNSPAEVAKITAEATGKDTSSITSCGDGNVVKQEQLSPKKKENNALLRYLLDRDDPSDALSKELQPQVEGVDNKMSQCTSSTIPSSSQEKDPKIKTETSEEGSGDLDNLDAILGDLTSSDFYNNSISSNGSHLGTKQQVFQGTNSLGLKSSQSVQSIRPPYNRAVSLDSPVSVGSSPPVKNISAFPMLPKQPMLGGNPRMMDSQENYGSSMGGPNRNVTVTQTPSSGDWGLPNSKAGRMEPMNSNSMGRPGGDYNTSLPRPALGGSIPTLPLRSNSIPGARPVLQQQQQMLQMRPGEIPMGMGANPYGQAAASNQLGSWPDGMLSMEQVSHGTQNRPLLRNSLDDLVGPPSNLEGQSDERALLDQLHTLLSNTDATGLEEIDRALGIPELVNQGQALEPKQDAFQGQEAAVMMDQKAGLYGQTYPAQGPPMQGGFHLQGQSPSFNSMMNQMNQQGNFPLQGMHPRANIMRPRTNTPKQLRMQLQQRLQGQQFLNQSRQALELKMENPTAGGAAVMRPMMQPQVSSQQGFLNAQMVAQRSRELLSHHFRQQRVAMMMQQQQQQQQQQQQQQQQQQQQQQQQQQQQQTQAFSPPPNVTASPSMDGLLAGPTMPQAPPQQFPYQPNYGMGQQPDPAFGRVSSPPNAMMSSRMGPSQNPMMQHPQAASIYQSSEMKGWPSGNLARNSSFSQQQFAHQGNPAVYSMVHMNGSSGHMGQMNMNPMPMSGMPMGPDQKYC

Question: With `COc1ccc(NS(=O)(=O)c2ccc(NC(=S)NC(=O)CC(C)C)cc2)cc1` as the compound, how does the activation [1] read?
Answer: 12.6%

Question: And the activation [2]?
Answer: 12.8%

Question: For `CCN(CCCNC(=O)c1ccc2c(c1)NC(=O)CN2C)c1cccc(C)c1`, which inhibition [3] is on record?
Answer: 36.3% (active)

Question: What about the inhibition [4] of the same compound?
Answer: 10.3%

Question: And the inhibition [5]?
Answer: 1.36%

Question: Which results are given for `CC1(C)Cc2ccccc2-c2[nH]c(=S)[nH]c(=O)c21`?
Answer: activation (reported as inhibition) [6]: 28.7% (active); inhibition [7]: 25.9% (active)

Question: For `C=CCOc1cccc(C2C(C(=O)c3ccc(C)o3)=C(O)C(=O)N2CCCn2ccnc2)c1` (stereo not given), which activation (reported as inhibition) [6] is on record?
Answer: 9.01%

Question: What about the inhibition [7] of the same compound?
Answer: 7.51%

Question: For `c1ccc(C2CNCc3c2ccc2ccccc32)cc1` (stereo not given), which activation [1] is on record?
Answer: 15.8%

Question: What about the activation [2] of the same compound?
Answer: 6.47%

Question: Which results are given for `CCOC(=O)C1=C(c2ccc(OC)cc2)C(=O)c2ccccc2C1=O`?
Answer: inhibition [3]: 8.3%; inhibition [8]: 80.8% (active); inhibition [9]: 93.5% (active)

Question: Which activation [1] does the source give for `NC(=O)C1=C[C@H](c2csc3ccccc23)C[C@H](OCc2ccc(CO)cc2)O1` here?
Answer: 17.8%

Question: What about the activation [2] of the same compound?
Answer: 10.2%

Question: With `COc1cccc(CNCCc2c[nH]c3ccccc23)c1OCc1ccccc1F` as the compound, how does the activation [1] read?
Answer: 14.2%

Question: What about the activation [2] of the same compound?
Answer: 12.1%

Question: For `Cc1cccc(NC(=O)c2sc3nc(N4CCOCC4)c4c(c3c2N)CCCC4)c1`, which activation (reported as inhibition) [6] is on record?
Answer: -1.32%

Question: What about the inhibition [7] of the same compound?
Answer: -0.47%

Question: Which activation [1] does the source give for `C/C(=N\NS(=O)(=O)c1ccc(Cl)cc1)c1ccc(NC(=O)c2ccco2)cc1` here?
Answer: 17.6%

Question: And the activation [2]?
Answer: 11.1%

Question: For `CCCc1ccc(OCC(=O)NNC(=S)NC(=O)c2ccco2)cc1`, which activation [1] is on record?
Answer: 13.2%

Question: What about the activation [2] of the same compound?
Answer: 20.2%

Question: Which results are given for `CCN(CC)c1ccc2cc(C(N)=O)/c(=N\NC(=O)c3ccncc3)oc2c1`?
Answer: inhibition [10]: 85.5% (active); inhibition [11]: 28.8% (active)

Question: Which inhibition [10] does the source give for `O=C(C1=C[C@H](c2coc3ccccc3c2=O)C[C@H](OCc2ccc(CO)cc2)O1)N1CCN(Cc2ccccc2)CC1` here?
Answer: 2.63%

Question: What about the inhibition [11] of the same compound?
Answer: 17.5%

Question: For `O=C(N/N=C/c1ccc(OC(=O)c2ccccc2Cl)cc1)c1ccc(O)cc1`, which inhibition [10] is on record?
Answer: 4.51%

Question: What about the inhibition [11] of the same compound?
Answer: 6.4%

Question: For `CC(=O)c1cc(NC(=O)c2ccccc2)c(=O)oc1/C=C/N(C)C`, which inhibition [10] is on record?
Answer: 31% (active)

Question: What about the inhibition [11] of the same compound?
Answer: 5.05%

Question: What does the source list for `CS(=O)(=O)N(Cc1ccccc1)c1ccc(C(=O)NN=C2CCCCCC2)cc1`?
Answer: inhibition [10]: 3.28%; inhibition [11]: 6.18%

Question: For `Cc1nn(C)cc1C(=O)c1ccccc1`, which inhibition [10] is on record?
Answer: 3.52%

Question: And the inhibition [11]?
Answer: 5.03%

Question: Which results are given for `Oc1ccc(-c2onc3ccc(Cl)cc23)cc1`?
Answer: inhibition [10]: 101% (active); inhibition [11]: 12.7%

Question: Which inhibition [10] does the source give for `O=C(Nc1ccc(Cl)c(Cl)c1)N1CC=C(c2ccccc2)CC1` here?
Answer: 4.7%

Question: What about the inhibition [11] of the same compound?
Answer: 8.42%

Question: Which results are given for `COc1ccc(N2CCN(C(=O)/C(C#N)=C/c3ccccc3)CC2)cc1`?
Answer: inhibition [10]: 8.71%; inhibition [11]: 5.82%

Question: Which activation [1] does the source give for `Cc1cc(S(=O)(=O)c2cc3ccc(O)c(C)c3oc2=O)ccc1F` here?
Answer: 16%

Question: And the activation [2]?
Answer: 13.1%

Question: What about the inhibition [12] of the same compound?
Answer: -24%

Question: What about the inhibition [13] of the same compound?
Answer: -0.08%

Question: With `COc1cc(/C=C(\C#N)c2nc3ccccc3[nH]2)ccc1O` as the compound, how does the inhibition [10] read?
Answer: 134% (active)

Question: What about the inhibition [11] of the same compound?
Answer: 21.9%

Question: For `O=C(CCc1ccc(S(=O)(=O)N2CCOCC2)cc1)Nc1ccc2ccccc2c1`, which inhibition [10] is on record?
Answer: 8.6%

Question: And the inhibition [11]?
Answer: 13.4%

Question: With `COc1ccc(NS(=O)(=O)c2ccc(Oc3c(C#N)cccc3C#N)cc2)cc1` as the compound, how does the activation [1] read?
Answer: 17.5%

Question: What about the activation [2] of the same compound?
Answer: 13.7%

Question: And the inhibition [14]?
Answer: 94.9% (active)

Question: And the inhibition [15]?
Answer: 88% (active)

Question: Which inhibition [10] does the source give for `CCCC(=O)Nc1c(O)c2ccccc2[nH]c1=O` here?
Answer: 2.78%

Question: And the inhibition [11]?
Answer: 9.27%

Question: For `N#C/C(=C\c1ccc(N2CCOCC2)o1)C(=O)N1CCOCC1`, which inhibition [10] is on record?
Answer: 14.7%

Question: What about the inhibition [11] of the same compound?
Answer: 8.42%

Question: Which results are given for `Cc1c(-c2cccc(Cl)c2)nc2ccccc2c1C(=O)OCC(=O)N(C)C1CCS(=O)(=O)C1` (stereo not given)?
Answer: inhibition [10]: 16.9% (active); inhibition [11]: 14.1%

Question: Which inhibition [10] does the source give for `CCOc1cc2c(Cl)ncnc2c(OCC)c1OCC` here?
Answer: 4.73%

Question: And the inhibition [11]?
Answer: 6.67%

Question: Which activation [1] does the source give for `CCc1ccc(-c2nn(-c3ccccc3)cc2CSC(=N)N)cc1` here?
Answer: 11%

Question: What about the activation [2] of the same compound?
Answer: 7.29%

Question: And the inhibition [16]?
Answer: -13.8%

Question: What about the inhibition [17] of the same compound?
Answer: -7.64%

Question: And the inhibition [18]?
Answer: 43.6% (active)

Question: With `CN1/C(=c2/s/c(=C3/C(=O)N(c4ccccc4)NC3=Nc3ccccc3)n(C)c2=O)C(C)(C)c2ccccc21` as the compound, how does the inhibition [10] read?
Answer: 8.19%

Question: And the inhibition [11]?
Answer: 11.6%

Question: What does the source list for `Cc1cc(Cl)ccc1OCCCC(=O)NCc1ccncc1`?
Answer: inhibition [10]: 7.81%; inhibition [11]: 14.7%

Question: For `Cc1ccc2c(c1)c1ncnc(N3CCc4ccccc4C3)c1n2C`, which inhibition [10] is on record?
Answer: 14%

Question: What about the inhibition [11] of the same compound?
Answer: 7.19%

Question: Which inhibition [10] does the source give for `NC(=O)c1c(Nc2nc3c(F)cccc3s2)sc2c1CCCC2` here?
Answer: 12.7%

Question: What about the inhibition [11] of the same compound?
Answer: 5.16%
